Assay results published in the supplement of paper PMC11732987, “Enantioselective OTUD7B fragment discovery through chemoproteomics screening and high-throughput optimisation” (Communications Chemistry, 2025).

Columns and labels:
Assay in all cases: log2 ratio of Biotin-Ahx-Ub-VS probe labelling (fragment/DMSO); higher = less target engagement (more negative = stronger competition), active = hit call of the paper (q ≤ 0.05, log2 ratio ≤ -1)
Settings in all cases: compound concentration: 200 uM; treatment time: 3 h
[1] = molecular target: T1, ALG13 (UniProt Q9NP73)
T1 sequence (whole entry): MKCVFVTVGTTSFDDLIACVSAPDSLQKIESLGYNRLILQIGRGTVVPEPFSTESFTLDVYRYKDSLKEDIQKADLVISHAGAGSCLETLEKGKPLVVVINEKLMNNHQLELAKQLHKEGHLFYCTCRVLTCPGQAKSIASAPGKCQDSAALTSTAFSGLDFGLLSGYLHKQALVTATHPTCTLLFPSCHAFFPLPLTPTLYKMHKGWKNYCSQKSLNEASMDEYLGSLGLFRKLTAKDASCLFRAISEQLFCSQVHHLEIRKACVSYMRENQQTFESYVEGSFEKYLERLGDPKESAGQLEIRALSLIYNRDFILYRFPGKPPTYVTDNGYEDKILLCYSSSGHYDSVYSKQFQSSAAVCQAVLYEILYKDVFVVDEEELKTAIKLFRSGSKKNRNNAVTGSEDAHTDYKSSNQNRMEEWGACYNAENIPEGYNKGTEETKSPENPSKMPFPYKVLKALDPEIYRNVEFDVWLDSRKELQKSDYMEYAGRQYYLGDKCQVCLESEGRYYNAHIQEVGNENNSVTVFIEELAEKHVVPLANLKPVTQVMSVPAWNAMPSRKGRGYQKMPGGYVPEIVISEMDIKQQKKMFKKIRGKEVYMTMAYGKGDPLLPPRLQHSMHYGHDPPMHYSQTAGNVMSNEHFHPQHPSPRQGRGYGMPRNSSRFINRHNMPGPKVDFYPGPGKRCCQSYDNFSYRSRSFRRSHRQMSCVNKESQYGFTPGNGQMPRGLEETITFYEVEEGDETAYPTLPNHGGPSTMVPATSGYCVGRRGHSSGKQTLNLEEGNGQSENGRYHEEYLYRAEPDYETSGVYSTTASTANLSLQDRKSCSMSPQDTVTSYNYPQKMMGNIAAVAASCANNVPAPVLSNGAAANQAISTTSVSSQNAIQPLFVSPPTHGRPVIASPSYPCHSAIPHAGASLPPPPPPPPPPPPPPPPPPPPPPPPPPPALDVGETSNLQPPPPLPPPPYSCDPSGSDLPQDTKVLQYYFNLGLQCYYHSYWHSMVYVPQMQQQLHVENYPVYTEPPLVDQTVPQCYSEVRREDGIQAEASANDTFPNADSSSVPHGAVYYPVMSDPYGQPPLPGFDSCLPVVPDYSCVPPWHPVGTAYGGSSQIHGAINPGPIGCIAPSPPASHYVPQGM
Method in brief: (§1)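 Lysate from HEK293T cells, 495 µg per sample in Tris/CHAPS/IGEPAL buffer with protease inhibitors, was treated for 3 h in triplicate with fragment at 200 µM or vehicle. Biotin-Ahx-Ub-VS was next added at 0.5 µM final for 1 h. The labelled DUBs were enriched with NeutrAvidin, digested with LysC and trypsin, and run by diaPASEF LC-MS/MS, with values given as average log2 fragment/vehicle ratios by unpaired t-test on global-median-normalised Spectronaut quantities of proteins with ≥2 unique peptides.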

[2] = molecular target: ATXN3 (UniProt P54252)
Method in brief: as §1

[3] = molecular target: T2, BAP1 (UniProt Q92560)
T2 sequence (whole entry): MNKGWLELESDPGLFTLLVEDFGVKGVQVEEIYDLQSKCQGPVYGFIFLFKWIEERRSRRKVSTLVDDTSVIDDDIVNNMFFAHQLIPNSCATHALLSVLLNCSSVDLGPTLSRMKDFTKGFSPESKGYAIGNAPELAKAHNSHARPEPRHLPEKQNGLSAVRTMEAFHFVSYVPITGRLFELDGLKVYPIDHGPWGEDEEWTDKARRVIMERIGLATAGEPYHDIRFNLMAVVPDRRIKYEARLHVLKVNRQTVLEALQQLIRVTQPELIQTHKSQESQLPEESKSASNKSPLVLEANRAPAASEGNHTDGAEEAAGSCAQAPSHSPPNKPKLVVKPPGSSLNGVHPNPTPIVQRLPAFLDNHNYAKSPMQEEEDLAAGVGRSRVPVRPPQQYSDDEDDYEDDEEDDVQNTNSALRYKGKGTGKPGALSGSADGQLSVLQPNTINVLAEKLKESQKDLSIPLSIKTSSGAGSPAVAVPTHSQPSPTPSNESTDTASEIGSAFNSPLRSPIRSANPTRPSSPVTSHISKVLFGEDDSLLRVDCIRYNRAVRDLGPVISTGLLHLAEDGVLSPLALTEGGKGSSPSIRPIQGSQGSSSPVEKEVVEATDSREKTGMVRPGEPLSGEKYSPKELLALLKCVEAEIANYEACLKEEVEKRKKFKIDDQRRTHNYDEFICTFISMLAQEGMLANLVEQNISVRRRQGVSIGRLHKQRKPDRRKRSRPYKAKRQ
Method in brief: as §1

[4] = molecular target: EIF3F (UniProt O00303)
Method in brief: as §1

[5] = molecular target: EIF3H (UniProt O15372)
Method in brief: as §1

[6] = molecular target: T3, FAM105A (UniProt Q9NUU6)
T3 sequence (whole entry): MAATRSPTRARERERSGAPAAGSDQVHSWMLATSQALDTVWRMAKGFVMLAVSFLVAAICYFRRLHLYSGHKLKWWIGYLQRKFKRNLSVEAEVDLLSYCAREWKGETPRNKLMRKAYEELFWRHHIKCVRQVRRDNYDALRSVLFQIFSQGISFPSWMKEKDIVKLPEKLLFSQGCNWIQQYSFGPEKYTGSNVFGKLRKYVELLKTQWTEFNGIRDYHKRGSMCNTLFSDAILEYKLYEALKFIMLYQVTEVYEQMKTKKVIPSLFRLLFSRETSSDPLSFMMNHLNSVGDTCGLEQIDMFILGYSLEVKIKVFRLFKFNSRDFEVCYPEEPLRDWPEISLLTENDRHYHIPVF
Method in brief: as §1

[7] = molecular target: OTUB1 (UniProt Q96FW1)
Method in brief: as §1

[8] = molecular target: T4, OTUD4 (UniProt Q01804)
T4 sequence (whole entry): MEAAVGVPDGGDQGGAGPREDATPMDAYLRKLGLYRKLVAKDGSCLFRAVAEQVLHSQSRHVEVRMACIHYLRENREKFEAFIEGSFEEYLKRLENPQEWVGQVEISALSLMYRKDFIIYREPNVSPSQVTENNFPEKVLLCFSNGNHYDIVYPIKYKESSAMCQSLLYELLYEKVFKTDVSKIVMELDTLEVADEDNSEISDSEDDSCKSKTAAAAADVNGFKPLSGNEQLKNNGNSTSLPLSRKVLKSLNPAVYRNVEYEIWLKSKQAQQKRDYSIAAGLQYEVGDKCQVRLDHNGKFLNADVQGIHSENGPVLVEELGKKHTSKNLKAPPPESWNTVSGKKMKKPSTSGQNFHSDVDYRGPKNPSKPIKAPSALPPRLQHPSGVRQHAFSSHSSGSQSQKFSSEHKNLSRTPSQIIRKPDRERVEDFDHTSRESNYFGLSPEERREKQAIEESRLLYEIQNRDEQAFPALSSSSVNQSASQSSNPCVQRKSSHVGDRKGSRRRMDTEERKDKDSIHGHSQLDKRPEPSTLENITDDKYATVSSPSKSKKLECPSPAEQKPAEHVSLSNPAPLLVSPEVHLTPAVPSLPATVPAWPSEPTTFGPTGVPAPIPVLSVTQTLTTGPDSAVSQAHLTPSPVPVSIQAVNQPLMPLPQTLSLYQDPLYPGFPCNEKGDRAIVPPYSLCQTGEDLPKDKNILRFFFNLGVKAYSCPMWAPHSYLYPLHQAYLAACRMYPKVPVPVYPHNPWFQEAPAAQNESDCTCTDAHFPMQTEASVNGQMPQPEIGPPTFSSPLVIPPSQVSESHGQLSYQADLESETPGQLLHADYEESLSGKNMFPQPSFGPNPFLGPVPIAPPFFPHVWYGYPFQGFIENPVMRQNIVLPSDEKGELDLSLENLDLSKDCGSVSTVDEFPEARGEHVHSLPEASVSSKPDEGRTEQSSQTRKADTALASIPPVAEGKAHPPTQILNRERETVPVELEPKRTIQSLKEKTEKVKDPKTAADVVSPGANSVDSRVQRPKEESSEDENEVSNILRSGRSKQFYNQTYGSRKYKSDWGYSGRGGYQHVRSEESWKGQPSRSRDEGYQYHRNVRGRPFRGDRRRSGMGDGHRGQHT
Method in brief: as §1

[9] = molecular target: T5, OTUD5 (UniProt Q96G74)
T5 sequence (whole entry): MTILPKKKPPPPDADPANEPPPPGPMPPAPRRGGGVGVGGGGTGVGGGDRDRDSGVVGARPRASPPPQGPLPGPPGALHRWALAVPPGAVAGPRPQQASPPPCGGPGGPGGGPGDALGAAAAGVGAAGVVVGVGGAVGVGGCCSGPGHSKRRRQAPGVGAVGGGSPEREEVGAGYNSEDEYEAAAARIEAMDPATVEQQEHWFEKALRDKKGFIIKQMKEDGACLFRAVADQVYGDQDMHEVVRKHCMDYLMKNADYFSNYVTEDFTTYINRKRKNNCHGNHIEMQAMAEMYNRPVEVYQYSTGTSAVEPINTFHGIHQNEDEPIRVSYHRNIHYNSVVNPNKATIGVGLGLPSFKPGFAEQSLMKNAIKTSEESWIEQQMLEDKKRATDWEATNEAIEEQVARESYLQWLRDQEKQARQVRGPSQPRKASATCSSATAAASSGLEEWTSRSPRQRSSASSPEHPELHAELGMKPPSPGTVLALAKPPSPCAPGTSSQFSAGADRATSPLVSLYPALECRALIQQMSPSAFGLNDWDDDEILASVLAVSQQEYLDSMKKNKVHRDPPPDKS
Method in brief: as §1

Measured: log2 ratio of Biotin-Ahx-Ub-VS probe labelling

Chain of OTUB1 (Q96FW1 whole entry): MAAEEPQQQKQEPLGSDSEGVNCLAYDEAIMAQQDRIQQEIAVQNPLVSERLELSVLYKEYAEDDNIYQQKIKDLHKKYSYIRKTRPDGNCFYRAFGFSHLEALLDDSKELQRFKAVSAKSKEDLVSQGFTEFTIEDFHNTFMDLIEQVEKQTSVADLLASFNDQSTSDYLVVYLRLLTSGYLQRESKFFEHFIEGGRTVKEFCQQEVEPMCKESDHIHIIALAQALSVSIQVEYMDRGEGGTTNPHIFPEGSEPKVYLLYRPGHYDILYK
Chain of EIF3H (O15372 whole entry): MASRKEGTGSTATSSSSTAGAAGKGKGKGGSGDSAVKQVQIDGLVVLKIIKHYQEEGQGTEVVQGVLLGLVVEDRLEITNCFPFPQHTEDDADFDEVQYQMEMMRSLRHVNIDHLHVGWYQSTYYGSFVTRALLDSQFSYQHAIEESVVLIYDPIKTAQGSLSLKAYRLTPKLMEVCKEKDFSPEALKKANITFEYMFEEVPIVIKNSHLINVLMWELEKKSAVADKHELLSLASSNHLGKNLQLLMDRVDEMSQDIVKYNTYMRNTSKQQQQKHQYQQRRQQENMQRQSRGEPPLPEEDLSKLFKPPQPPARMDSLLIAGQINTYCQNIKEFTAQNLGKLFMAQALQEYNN
Chain of ATXN3 (P54252 whole entry): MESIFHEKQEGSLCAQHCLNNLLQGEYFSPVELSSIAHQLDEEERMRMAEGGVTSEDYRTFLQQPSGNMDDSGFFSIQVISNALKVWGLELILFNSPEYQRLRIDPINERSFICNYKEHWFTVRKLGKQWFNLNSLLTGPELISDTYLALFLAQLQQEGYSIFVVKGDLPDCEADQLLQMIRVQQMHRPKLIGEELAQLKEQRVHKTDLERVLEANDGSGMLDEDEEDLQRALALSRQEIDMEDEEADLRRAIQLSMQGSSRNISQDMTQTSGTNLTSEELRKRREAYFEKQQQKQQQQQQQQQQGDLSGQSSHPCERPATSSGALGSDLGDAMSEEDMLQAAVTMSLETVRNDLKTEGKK
Chain of EIF3F (O00303 whole entry): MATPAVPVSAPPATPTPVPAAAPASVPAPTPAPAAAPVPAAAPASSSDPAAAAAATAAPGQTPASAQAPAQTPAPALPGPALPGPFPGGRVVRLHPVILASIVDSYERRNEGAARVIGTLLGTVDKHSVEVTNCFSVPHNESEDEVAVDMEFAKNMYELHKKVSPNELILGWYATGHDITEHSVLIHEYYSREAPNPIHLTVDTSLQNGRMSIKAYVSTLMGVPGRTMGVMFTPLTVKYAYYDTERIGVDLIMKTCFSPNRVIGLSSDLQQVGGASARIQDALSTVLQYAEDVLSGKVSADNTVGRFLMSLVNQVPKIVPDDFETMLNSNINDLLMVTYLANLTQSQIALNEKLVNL

O=C(CCl)N1CCN2C(=O)CCC2C1 (centres undefined)
inactive: [1] 0.0971 | [2] -0.237 | [3] -0.591 | [4] 0.0885 | [5] -0.0249 | [6] 0.154 | [7] -0.19 | [8] -0.461 | [9] -0.499
